Here are results for 57 sequences from the supplement of paper PMC11417369.

In all, about 25,000 sequences were measured (“ln(normalized median fluorescence intensity)”: median about 6.7, highest 2% from about 10 on). The list comes from a sample in which the highest values are over-represented; it also holds similar and randomly drawn sequences.

For this test, the system named is PfHDP1 homeodomain (GST-tagged). Description: gcPBM binding intensity (ln(normalized median fluorescence intensity)); higher = stronger DNA binding. The method in brief: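 Plasmodium falciparum DNA-binding domains carrying a GST tag were expressed in E. coli and applied for 1 h, at about 25 μg on average, to an Agilent 4 × 180k array. The array held primer-extended double-stranded 36-bp intergenic genomic probes together with negative controls, and binding took place in 1× PBS with 1% milk, 0.2 mg/ml BSA, 0.5% salmon testes DNA and 0.03% Triton X-100. An Alexa488 anti-GST antibody detected bound protein, and the array was scanned at 488 nm. Binding intensity is taken as the highest Masliner-normalised natural-log median intensity across replicate spots of either probe orientation.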
Consider “ACATAAGATGAAAAATGTACATTCAAAAAATGAAAT [XGTACX_site3227]”, for which the “gcPBM binding intensity (ln)” value turned out to be 6.52.

As to “TAGGTCATATTTTTTGCACACAAAAAAAAATATAAA [CACACA_site3380]”, the “gcPBM binding intensity (ln)” value stood at 9.79.

Consider “ATATATATATATATATGTACATACATACATAGAACT [XGTACX_site2214]”, for which the “gcPBM binding intensity (ln)” value came to 9.21.

For “ATAATATAAATACAAACACACAATTGTGTCCACATT [CACACA_site6920]”, the “gcPBM binding intensity (ln)” value was 6.79.

As for “ACTAAAAAATATATATGTACATAATAATATATTATT [XGTACX_site1260]”, the “gcPBM binding intensity (ln)” value was found to be 6.66.

For “TAATAATTATTGCACGCACACAAAAACCTATAGATT [CACACA_site2931]”, the “gcPBM binding intensity (ln)” value came out at 10.6.

Take “TAAAGGAAATAAAAAACATGCAAATATGAAATATAT [TGCATGCA_site745]”: the “gcPBM binding intensity (ln)” value came out at 6.74.

As to “TATAATGTATGTAGTGCACACCTCTATAATATATTA [CACACA_site8560]”, the “gcPBM binding intensity (ln)” value came out at 9.5.

In the case of “TGAAATAAATAATGCACACTCTACAGATATACGTAT [CACACA_site5270]”, the “gcPBM binding intensity (ln)” value came out at 10.1.

With TAAAATAATATTTATGTGCACATATAATTATTAATT, the “gcPBM binding intensity (ln)” value was determined as 10.7.

Take “ATAAATTTTTTATGAACACACAAATACACCCACTCA [CACACA_site5465]”: the “gcPBM binding intensity (ln)” value was 7.07.

For “CATATTTATAAATATAAACACACAACATTATATGCA [CACACA_site9065]”, the “gcPBM binding intensity (ln)” value is 6.82.

In the case of “ATAAATATTGCGTGCACACACATAATATTTATATAT [CACACA_site7136]”, the “gcPBM binding intensity (ln)” value amounted to 10.3.

For “ATTATGCACAGACACACACACACACTACTAAAAAAT [CACACA_site7252]”, the “gcPBM binding intensity (ln)” value amounted to 11.1.

TATATATATATAATAGTGCATAAATAAATATATAAA: the “gcPBM binding intensity (ln)” value was 9.

As to “CACGCGCCCGGACACACACACACACCCATATATATA [CACACA_site5251]”, the “gcPBM binding intensity (ln)” value is 6.84.

Regarding “ATACATGTTTTATGTGCACACAAAGTTGTTATGAGG [CACACA_site4032]”, the “gcPBM binding intensity (ln)” value came out at 10.8.

As for “TAATTATGCGGACACACACACACACCCAACTAAAAA [CACACA_site5427]”, the “gcPBM binding intensity (ln)” value was 6.81.

“TATGTTATATAATATTGTACACAAAATGGTTTCTAT [XGTACX_site7686]”: the “gcPBM binding intensity (ln)” value amounted to 6.73.

With “TATATGTAATATTATACATGCATACATAATATATAT [TGCATGCA_site558]”, the “gcPBM binding intensity (ln)” value was 6.52.

On to “CAGTTAATGTTGGTACTTTATATAAAAATGATATGA [CACACA_negctrl_site1600]”, for which the “gcPBM binding intensity (ln)” value was 6.67.

In the case of “ATTATATATATGTGCACACAAAAGATATATATATAT [CACACA_site5205]”, the “gcPBM binding intensity (ln)” value was 11.1.

Regarding AAAGGTTTGCGTTGTGTGCACAAAATAAATATATAA, the “gcPBM binding intensity (ln)” value came out at 10.6.

Consider “AAATGTGTTAATGTGCGTACACATATATATAATATT [XGTACX_site2792]”, for which the “gcPBM binding intensity (ln)” value was determined as 6.66.

As for “ATATTTAATGTTAATTGTACATATTATATATATATA [XGTACX_site6095]”, the “gcPBM binding intensity (ln)” value came to 8.49.

Consider “AATAAAATGGAATACGGTACACATAATCCTAAAATG [XGTACX_site926]”, for which the “gcPBM binding intensity (ln)” value was determined as 6.4.

As for “CCATGTCAAACATTTGCACACAAAAAAATAAAAATT [CACACA_site4546]”, the “gcPBM binding intensity (ln)” value was determined as 9.71.

Consider “CATATATATTTGTTCACACACACACTAATAAAAAAA [CACACA_site8787]”, for which the “gcPBM binding intensity (ln)” value stood at 6.85.

As to “TTTTTAAAAATATACACACACAGATATTATATATAT [CACACA_site786]”, the “gcPBM binding intensity (ln)” value worked out at 6.94.

With “TTAAAAAAGAATTGTGCACACACAAAAAATGTTCAT [CACACA_site1102]”, the “gcPBM binding intensity (ln)” value worked out at 10.6.

“ATTTTTTTTTTTTTTTTTTTTTTTTTTTTTTTTTTT [CACACA_negctrl_site1364]”: the “gcPBM binding intensity (ln)” value amounted to 7.45.

With “TTAACAAATAAATGCACACATATATATAAATAATAT [CACACA_site28]”, the “gcPBM binding intensity (ln)” value stood at 9.43.

For “TCTAGGAAAAATTATAGTACACAAAAATATATATAT [XGTACX_site4136]”, the “gcPBM binding intensity (ln)” value turned out to be 7.95.

On to “AAGAAAAGCATAGATGCACACATATATATATATATA [CACACA_site8675]”, for which the “gcPBM binding intensity (ln)” value is 9.35.

“ACCTATTTCAAACACACACACACACTAGCAAACATA [CACACA_site4695]”: the “gcPBM binding intensity (ln)” value came out at 7.26.

Turning to “TGTATTAAATTTTGAACACACAAAATAAAACATATA [CACACA_site1672]”, the “gcPBM binding intensity (ln)” value is 6.54.

Consider “AAAGGAAAAAAAAGCACACACAATATTACTTGAAAT [CACACA_site2588]”, for which the “gcPBM binding intensity (ln)” value was determined as 6.9.

With “ACTATCATTTTTTTAACACACAAAAAAAATAAAATA [CACACA_site3519]”, the “gcPBM binding intensity (ln)” value was found to be 6.44.

Turning to “TAATAATCAAACTATACACACATAAATAAATATATA [CACACA_site156]”, the “gcPBM binding intensity (ln)” value turned out to be 6.52.

Take “AGTGGGATTTTTAATTGTACATAAATAATATCATAA [XGTACX_site4163]”: the “gcPBM binding intensity (ln)” value stood at 6.56.

For the sequence “TCAACAAATAAACTTTGTACATATATACAAAATATA [XGTACX_site4447]”, the “gcPBM binding intensity (ln)” value stood at 6.27.

Consider “CATATTTCTTTATTGGCACACATTTTTTCAATTATA [CACACA_site1618]”, for which the “gcPBM binding intensity (ln)” value is 6.87.

“TCAATAAATATACATACATGCATACATACATACATA [TGCATGCA_site197]”: the “gcPBM binding intensity (ln)” value came to 6.53.

“CTATTTCAATTTAGTGCACACATTTTAATTTATAAG [CACACA_site2040]”: the “gcPBM binding intensity (ln)” value came to 10.9.

For TTTTTTAAATTTAAAGTGCATTATTATATATTTGTA, the “gcPBM binding intensity (ln)” value amounted to 8.5.

With “TTTCTTCGAAATAGAACACTTGTGCAAAATAAGCAA [XGTACX_negctrl_site361]”, the “gcPBM binding intensity (ln)” value is 11.2.

“TATAAAATAATTAAATGTACATAATATATAAAATAT [XGTACX_site6777]”: the “gcPBM binding intensity (ln)” value worked out at 6.69.

“ATATTTAAATAATATTCACACACAAAATTATATTTT [CACACA_site7955]”: the “gcPBM binding intensity (ln)” value amounted to 6.44.

For the sequence “AAAAATAAAAGGTGTGCACACAAAAATATATATATA [CACACA_site8507]”, the “gcPBM binding intensity (ln)” value was found to be 10.7.

With “TTTTTGAGTGCACATACACACAGACATACATTTAAA [CACACA_site5813]”, the “gcPBM binding intensity (ln)” value stood at 10.4.

Take “AAGAAAATATAAAATGCACACTATAAATTGTATATA [CACACA_site7928]”: the “gcPBM binding intensity (ln)” value stood at 9.72.

In the case of “TATATTTTAATTTGAAGTACTAATATTTATTTATAT [XGTACX_site7458]”, the “gcPBM binding intensity (ln)” value was determined as 6.14.

In the case of “CTTTTTTTTTTATGCACACACAATTATACATTCCTT [CACACA_site3877]”, the “gcPBM binding intensity (ln)” value was found to be 10.6.

Regarding “TTACATATTTTCATTTGTACATATTCATTTTTTTTC [XGTACX_site6988]”, the “gcPBM binding intensity (ln)” value stood at 6.47.

As for “TTTTTTTTTTATTAATGTACAAGATATATAATGTTA [XGTACX_site4809]”, the “gcPBM binding intensity (ln)” value is 6.16.

Regarding “CATATAAATACATGCACACAAAAATATCAATACATT [CACACA_site2392]”, the “gcPBM binding intensity (ln)” value worked out at 8.76.

For “CACATAAATAATTAAACACACATTGTTCTAGACAAT [CACACA_site2378]”, the “gcPBM binding intensity (ln)” value was found to be 6.51.
